# Data reported in PubChem BioAssay (Tox21).
# Results filed as inconclusive are left out. Entries that show only a call come without a potency. A number with no mark means an inactive call. Active and inactive are the calls of the source. Unless noted, calls follow the shape of the dose curve; as a rule, active = well fitted curve in the direction sought with a large enough effect in the repeat runs; inconclusive = weak or mixed curves; inactive = no such curve, though single readings can be large; an effect the other way counts as inactive or inconclusive.
# What was measured:
# [1] = molecular target: Luciferin 4-monooxygenase (Photinus pyralis) (UniProt P08659); experiment: qHTS assay to identify small molecule inhibitors of firefly luciferase (AID 1224835); also: nearly all actives have a fitted effect of over 25% in size; also: potency is read from the fitted curve at half-maximal effect; conditions: purified P. pyralis luciferase, luminescence inhibition; series mostly up to 115 µM
# In short: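 Quantitative HTS format; KM concentrations of both substrates. Purified P. pyralis FLuc activity quantified from luminescence images.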
# [2] = qHTS assay to identify small molecule agonists of the constitutive androstane receptor (CAR) signaling pathway - cell viability counter screen (AID 1224836); conditions: HepG2-CYP2B6-hCAR viability, CellTiter-Fluor, 23 h, PK11195 added to every well; series mostly up to 92.4 µM; also: nearly all actives have a fitted effect of over 45% in size
# In short: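 Compound titrations (15 concentrations) went onto HepG2-CYP2B6-hCAR cells 4 h after seeding, alongside PK11195 at a final 0.75 uM; a 23 h, 37 C/5% CO2 incubation preceded CellTiter-Fluor viability measurement.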
# [3] = qHTS assay to identify small molecule antagonists of the constitutive androstane receptor (CAR) signaling pathway - cell viability counter screen (AID 1224837); conditions: HepG2-CYP2B6-hCAR viability, CellTiter-Fluor, 23 h, co-treated with 50 nM CITCO; series mostly up to 92.4 µM; also: nearly all actives have a fitted effect of over 45% in size; also: potency is read from the fitted curve at half-maximal effect
# In short: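 HepG2 cells stably expressing hCAR and a CYP2B6-2.2kb reporter were plated and pre-incubated 4 hr at 37 C/5% CO2, then given compounds at 15 concentrations plus 50 nM CITCO (final). After 23 hr, viability was read by CellTiter-Fluor fluorescence.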
# [4] = molecular target: Nuclear receptor subfamily 1 group I member 3 (Homo sapiens) (UniProt Q14994); experiment: qHTS assay to identify small molecule antagonists of the constitutive androstane receptor (CAR) signaling pathway (AID 1224838); conditions: HepG2-CYP2B6-hCAR luciferase, CITCO-stimulated, 24 h; series mostly up to 92.4 µM; also: nearly all actives have a fitted effect of over 40% in size; also: potency is read from the fitted curve at half-maximal effect
# In short: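 HepG2 cells stably co-transfected with hCAR and a CYP2B6-2.2kb luciferase reporter were seeded 4 h before compound addition at 15 concentrations. Cells were stimulated with 50 nM CITCO (final) for 24 h at 37 C; luciferase luminescence was then read.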
# [5] = molecular target: Nuclear receptor subfamily 1 group I member 3 (Homo sapiens) (UniProt Q14994); experiment: qHTS assay to identify small molecule agonists of the constitutive androstane receptor (CAR) signaling pathway (AID 1224839); conditions: HepG2 hCAR CYP2B6-luciferase, agonist mode, 24 h; series mostly up to 92.4 µM; also: nearly all actives have a fitted effect of over 15% in size; also: potency is read from the fitted curve at half-maximal effect
# In short: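 In this screen, CAR-driven CYP2B6 promoter activity is measured by luminescence in HepG2-CYP2B6-hCAR cells after 24 h with test compounds and 0.75 uM PK11195 (final concentration).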
# [6] = qHTS assay to identify small molecule antagonists of the estrogen related receptor signaling pathway with the pleiotropic PPARgamma coactivator (PGC) from Tox21 10K library - cell viability counter screen (AID 1224840; active = well fitted cell-killing curve with a large enough effect in the repeat runs, not every such curve was filed as active; also: nearly all actives have a fitted effect of over 40% in size; also: potency is read from the fitted curve at half-maximal effect); conditions: PGC/ERR reporter cells viability, CellTiter-Fluor, 17.5 h; series mostly up to 92.4 µM
# In short: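 PGC/ERR cells were seeded at 2,000 cells/well and left 6 hours at 37 C/5% CO2 before pin-tool addition of compounds in DMSO. After 17.5 hours at 37 C, CellTiter-Fluor was added and fluorescence read 30 minutes later.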
# [7] = qHTS assay to identify small molecule antagonists of the estrogen related receptor (ERR) signaling pathway from Tox21 library - cell viability counter screen (AID 1224834); conditions: ERR reporter cells viability, CellTiter-Fluor, 17.5 h; series mostly up to 92.4 µM; also: nearly all actives have a fitted effect of over 30% in size; also: potency is read from the fitted curve at half-maximal effect
# In short: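 ERR reporter cells were plated 6 h before compound addition, then exposed to test compounds in DMSO for 17.5 h at 37 C. Viability was read as CellTiter-Fluor fluorescence after a 30-minute incubation at 37 C.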
# [8] = qHTS assay to identify small molecule antagonists of the estrogen related receptor signaling pathway with the pleiotropic PPARgamma coactivator (PGC) from Tox21 10K library (AID 1224841; call rule not given here; also: actives are mostly falling curves and most rising ones were filed inactive; nearly all actives have a fitted effect of over 50% in size; also: potency is read from the fitted curve at half-maximal effect); conditions: PGC/ERR reporter cell line, ONE-Glo luciferase, 18 h; series mostly up to 92.4 µM
# In short: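 PGC/ERR reporter cells were seeded at 2,000 cells/well and held 6 hours at 37 C/5% CO2 before pin-tool addition of compounds in DMSO. After 18 hours at 37 C, One-Glo was added and luminescence read after 30 minutes at room temperature.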
# [9] = qHTS assay to identify small molecule agonists of the estrogen related receptor signaling pathway with the pleiotropic PPARgamma coactivator (PGC) from Tox21 10K library (AID 1224842); conditions: PGC/ERR reporter cell line, luciferase ONE-Glo, 18 h; series mostly up to 92.4 µM; also: nearly all actives have a fitted effect of over 15% in size
# In short: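 PGC/ERR reporter cells (NTP line) were seeded 2,000 per well, rested 6 h at 37 C/5% CO2, then pin-dosed with compounds in DMSO for 18 h at 37 C; luciferase read by One-Glo luminescence after 30 min at room temperature.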
# [10] = molecular target: Thyrotropin receptor (Homo sapiens) (UniProt P16473); experiment: qHTS assay to identify small molecule agonists of the thyroid stimulating hormone receptor (TSHR) signaling pathway (AID 1224843; calls by dose curve; also: nearly all actives have a fitted effect of over 45% in size; also: potency is read from the fitted curve at half-maximal effect); conditions: TSHR-HEK293 cells, cAMP HTRF, agonist mode, 30 min; series mostly up to 92.4 µM
# In short: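 Cell line HEK293 with TSHR; density 800/well. Exposure 30 min RT. Readout HTRF cAMP (cAMP-d2/anti-cAMP-cryptate), 1 h RT before reading.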
# Luciferin 4-monooxygenase (Photinus pyralis), sequence (P08659 whole entry, looked up): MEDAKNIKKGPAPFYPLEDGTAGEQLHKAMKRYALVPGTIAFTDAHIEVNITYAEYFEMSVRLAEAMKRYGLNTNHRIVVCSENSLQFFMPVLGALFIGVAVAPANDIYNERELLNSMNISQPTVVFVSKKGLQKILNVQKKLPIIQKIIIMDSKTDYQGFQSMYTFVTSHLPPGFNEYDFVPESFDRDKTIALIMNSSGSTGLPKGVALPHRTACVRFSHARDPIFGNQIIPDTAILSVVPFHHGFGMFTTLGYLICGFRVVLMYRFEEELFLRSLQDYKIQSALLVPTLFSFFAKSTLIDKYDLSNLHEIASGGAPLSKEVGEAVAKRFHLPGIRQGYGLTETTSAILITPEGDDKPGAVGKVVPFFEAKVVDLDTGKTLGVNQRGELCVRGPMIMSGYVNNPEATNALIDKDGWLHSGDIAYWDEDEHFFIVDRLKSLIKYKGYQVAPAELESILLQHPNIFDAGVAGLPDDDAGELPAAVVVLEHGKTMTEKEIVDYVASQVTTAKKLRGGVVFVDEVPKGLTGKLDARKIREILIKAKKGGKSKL
# Nuclear receptor subfamily 1 group I member 3 (Homo sapiens), sequence (Q14994 whole entry, looked up): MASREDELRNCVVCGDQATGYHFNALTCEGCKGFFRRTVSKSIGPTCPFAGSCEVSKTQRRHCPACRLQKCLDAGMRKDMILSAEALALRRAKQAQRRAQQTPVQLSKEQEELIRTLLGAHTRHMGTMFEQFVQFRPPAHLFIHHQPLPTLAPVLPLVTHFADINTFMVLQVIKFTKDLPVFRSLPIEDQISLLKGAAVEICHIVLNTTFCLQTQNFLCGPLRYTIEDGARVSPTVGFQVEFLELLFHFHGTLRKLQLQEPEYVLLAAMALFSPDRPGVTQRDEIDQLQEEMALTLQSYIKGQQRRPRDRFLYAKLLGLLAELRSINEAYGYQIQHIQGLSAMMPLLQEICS
# Thyrotropin receptor (Homo sapiens), sequence (P16473 whole entry, looked up): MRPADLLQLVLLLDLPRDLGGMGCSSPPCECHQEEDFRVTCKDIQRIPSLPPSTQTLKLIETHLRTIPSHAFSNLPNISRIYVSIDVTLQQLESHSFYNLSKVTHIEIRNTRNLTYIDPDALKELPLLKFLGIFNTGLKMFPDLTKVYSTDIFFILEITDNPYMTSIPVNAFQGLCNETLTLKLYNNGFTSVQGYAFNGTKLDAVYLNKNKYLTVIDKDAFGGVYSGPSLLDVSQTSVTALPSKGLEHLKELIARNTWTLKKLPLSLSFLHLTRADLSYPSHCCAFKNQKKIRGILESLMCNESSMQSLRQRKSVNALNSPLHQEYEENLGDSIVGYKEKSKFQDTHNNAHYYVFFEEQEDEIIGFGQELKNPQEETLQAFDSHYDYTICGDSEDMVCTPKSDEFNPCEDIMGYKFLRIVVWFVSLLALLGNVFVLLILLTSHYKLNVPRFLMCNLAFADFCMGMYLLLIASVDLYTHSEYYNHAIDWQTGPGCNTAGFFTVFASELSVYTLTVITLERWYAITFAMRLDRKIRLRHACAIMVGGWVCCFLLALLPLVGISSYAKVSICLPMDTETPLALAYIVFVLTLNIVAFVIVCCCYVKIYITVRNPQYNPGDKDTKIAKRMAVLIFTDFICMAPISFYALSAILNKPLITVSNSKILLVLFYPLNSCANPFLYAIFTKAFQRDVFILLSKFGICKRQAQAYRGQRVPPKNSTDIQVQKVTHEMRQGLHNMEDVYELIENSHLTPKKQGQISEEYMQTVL
SMILES,Potency [1],Potency [2],Potency [3],Potency [4],Potency [5],Potency [6],Potency [7],Potency [8],outcome [9],Potency [10]
CCOP(=S)(OCC)Oc1cc(-c2ccccc2)on1,31.7 µM (active),inactive,inactive,inactive,34.4 µM (active),inactive,,,,
C[C@]12CC[C@H]3[C@@H](CC=C4C[C@@H](O)CC[C@@]43C)[C@@H]1CC[C@@H]2O,,inactive,inactive,,,inactive,inactive,,,
CC(COc1ccc(Oc2ccccc2)cc1)Oc1ccccn1 (configuration not stated),,inactive,inactive,,54.4 µM (active),inactive,inactive,inactive,inactive,
CCCCc1c(C)nc(NCC)[nH]c1=O,inactive,inactive,inactive,inactive,inactive,inactive,,inactive,inactive,inactive
CC(C)CP(=S)(S)CC(C)C,inactive,inactive,,3.44 µM (active),inactive,2.73 µM (active),inactive,,,inactive
CCOP(=O)(N=C1SCCS1)OCC,inactive,inactive,inactive,inactive,inactive,inactive,,,,inactive
O=C(CCCN1CCC(n2c(=O)[nH]c3ccccc32)CC1)c1ccc(F)cc1,inactive,inactive,inactive,inactive,inactive,inactive,,,,inactive
N#CC(CCc1ccc(Cl)cc1)(Cn1cncn1)c1ccccc1 (configuration not stated),inactive,,,,21.7 µM (active),34.4 µM (active),30.6 µM (active),34.4 µM (active),inactive,8.63 µM (active)
CC1(C)COP(Oc2ccccc2)OC1,inactive,inactive,inactive,inactive,inactive,inactive,,inactive,inactive,inactive
Nc1n[nH]c(N)n1,inactive,,inactive,,inactive,inactive,inactive,,,inactive
COc1cc(OC)nc(Sc2cccc(Cl)c2C(=O)O)n1,inactive,inactive,inactive,inactive,inactive,inactive,,inactive,inactive,inactive
CC1=C(C(=O)Nc2ccccc2)S(=O)(=O)CCO1,inactive,,inactive,,inactive,,61.1 µM (active),,,inactive
COP(=S)(OC)Oc1c(Cl)cc(C)cc1Cl,,inactive,inactive,inactive,27.3 µM (active),,inactive,inactive,inactive,
O=C(Nc1ccccc1)N(Cc1ccc(Cl)cc1)C1CCCC1,inactive,,61.1 µM (active),,,,48.6 µM (active),,inactive,48.6 µM (active)
CCOP(=S)(OCC)Oc1ncn(-c2ccccc2)n1,,inactive,inactive,inactive,30.6 µM (active),inactive,inactive,,,
CN/C(=N\[N+](=O)[O-])NCC1CCOC1 (configuration not stated),,inactive,inactive,inactive,inactive,inactive,inactive,,,inactive
CCCCOC(=O)c1ccccc1C(=O)O,inactive,inactive,inactive,,inactive,,,,,inactive
O=[N+]([O-])c1ccc(CBr)cc1,inactive,inactive,inactive,inactive,,inactive,,,,inactive
Fc1ccc(C2(Cn3cncn3)OC2c2ccccc2Cl)cc1 (configuration not stated),inactive,,inactive,inactive,inactive,,,38.6 µM (active),inactive,inactive
CCNc1nc(NC(C)C)nc(OC)n1,inactive,inactive,inactive,,,,,inactive,inactive,inactive
C#CCN1C(=O)COc2cc(F)c(N3C(=O)C4=C(CCCC4)C3=O)cc21,inactive,inactive,inactive,inactive,48.6 µM (active),,,,inactive,inactive
CCc1cc2c(s1)-n1c(C)nnc1CN=C2c1ccccc1Cl,inactive,inactive,inactive,,inactive,,,inactive,inactive,
ClC(Cl)(Cl)C(Cl)(Cl)Cl,inactive,inactive,inactive,,,inactive,,,,
c1cc[c]([Hg][c]2ccccc2)cc1,17.8 µM (active),inactive,inactive,,,,,,,inactive
CN1CCN(C(=O)O[C@H]2c3nccnc3C(=O)N2c2ccc(Cl)cn2)CC1,inactive,inactive,inactive,,inactive,,,,,inactive
O=[N+]([O-])c1cccc2c([N+](=O)[O-])cccc12,inactive,,,inactive,,,,34.6 µM (active),inactive,inactive
N#CCCC#N,inactive,inactive,inactive,,,inactive,,,,
